Screening results (PubChem BioAssay)
MITF primary = MITF inhibitors, primary screen, biochemical, AlphaScreen, human. Microphthalmia-associated transcription factor (Homo sapiens), O75030. AlphaScreen MITF homodimerization, bead proximity signal. inhibition, % at 2.6 µM. 0.91% of 650,000 active; in the data active means inhibition above about 50%;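 further: 0% = vehicle wells with protein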
TEAD-YAP inh = TEAD-YAP interaction inhibition, primary screen, TEAD-YAP interaction inhibitor project, luminescence, HEK-TIYL cells. TEAD-Gal4/YAP UAS-luciferase luminescence. inhibition, % at 9.12 µM. 1.4% of 640,000 active. AID 1259422, 2018; in the data active means inhibition above about 32%;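 further: 0% = median of test compound wells and 100% = reference inhibitor wells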
GPR151 ag = activators of human GPR151, primary screen, cell-based, PathHunter beta-arrestin, luminescence; G-protein coupled receptor 151 (Homo sapiens), Q8TDV0; PathHunter beta-arrestin GPR151 cells; activation, % at 11.2 µM; 1% of 650,000 active; in the data active means activation above about 4.9%;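 further: 0% = median of compound wells and 100% = cells with positive control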
FBW7 act = FBW7 E3 ligase activators, primary screen, biochemical, AlphaScreen, human; AlphaScreen FBW7–phospho-cyclin E peptide binding, activator screen; normalized activity (activation), % at 26.1 µM; 0.13% of 650,000 active; in the data active means normalized activity above about 1.9%;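 further: purified mutant Fbw7 with reduced substrate affinity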
GPR151 conf act = GPR151 activators, triplicate retest, confirmation, cell-based, PathHunter beta-arrestin, luminescence | GPR151 PathHunter beta-arrestin cells, 90 min; % of EA-reagent control over plate median | 6,700 tested, under 10 active | activation, % at 11.2 µM | shares compounds with GPR151 ag | AID 1508609, 2020;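 active means mean percent activation across replicates above the confirmation screen cutoff of 4.91%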
GPR119 ag = GPR119 activators in beta-arrestin cells, counter-screen for GPR151 activator project, cell-based, PathHunter beta-arrestin, luminescence, triplicate. 90 min; 0 = compound-well median, 100 = enzyme-acceptor control. shares compounds with GPR151 ag. activation, % at 11.2 µM. AID 1508611, 2020. 0.3% of 6,700 active;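 active means mean percent activation in the counterscreen above 29.09%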;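 further: counterscreen on off-target GPR119 to flag nonselective hits from the GPR151 activator screen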
Target sequence (Q8TDV5 whole entry, looked up): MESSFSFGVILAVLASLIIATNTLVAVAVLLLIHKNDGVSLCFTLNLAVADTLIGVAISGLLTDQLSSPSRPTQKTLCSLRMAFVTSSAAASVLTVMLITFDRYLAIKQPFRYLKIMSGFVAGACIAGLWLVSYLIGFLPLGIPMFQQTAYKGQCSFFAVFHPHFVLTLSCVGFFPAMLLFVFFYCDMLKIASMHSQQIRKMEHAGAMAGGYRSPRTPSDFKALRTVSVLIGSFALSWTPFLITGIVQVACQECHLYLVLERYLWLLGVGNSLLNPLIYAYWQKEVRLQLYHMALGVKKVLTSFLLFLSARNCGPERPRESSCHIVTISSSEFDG
* = called active by the depositor. This is a sample that favours compounds with a hit; in the whole collection about 3.4% have one here.

Results for C=CCOc1ccc(C2/C(=C(/O)c3ccc(OC)cc3)C(=O)C(=O)N2CCN(C)C)cc1 (configuration not stated) ?
MITF primary: 20; TEAD-YAP inh: 7; GPR151 ag: 0; FBW7 act: 1

Results for CCc1ccccc1NC(=S)Nc1nc2ccc(F)cc2s1 ?
MITF primary: -3; TEAD-YAP inh: 46*; GPR151 ag: 5.5*; FBW7 act: 0; GPR151 conf act: 0; GPR119 ag: -8

How did O=C(Nc1cccc([N+](=O)[O-])c1)c1cccc(S(=O)(=O)Nc2cccc(F)c2)c1 do in these assays?
MITF primary: -16; TEAD-YAP inh: 16; GPR151 ag: 0; FBW7 act: 0

How did C=CCn1c(=O)c2c(C)c(C)sc2n2c(Nc3ccccc3)nnc12 do in these assays?
MITF primary: 28; TEAD-YAP inh: 3; GPR151 ag: 5.9*; FBW7 act: 0; GPR151 conf act: 0; GPR119 ag: -10

What do the screens show for `Cc1ccc(C(C)C)cc1OCCOCCNCCN(C)C`?
MITF primary: -19; TEAD-YAP inh: 12; GPR151 ag: 5.1*; FBW7 act: 0; GPR151 conf act: -1; GPR119 ag: -1

What do the screens show for `CCn1c(COc2ncnc3ccccc23)nc2cc(S(=O)(=O)N(C)C)ccc21`?
MITF primary: 2; TEAD-YAP inh: -4; GPR151 ag: 5.2*; FBW7 act: 0; GPR151 conf act: -1; GPR119 ag: 0

What do the screens show for `Nc1nc2ncc(CNc3ccc(C(=O)N[C@@H](CCC(=O)O)C(=O)O)cc3)nc2c(=O)[nH]1`?
MITF primary: 9; GPR151 ag: 5.6*; FBW7 act: 0; GPR151 conf act: 0; GPR119 ag: -2

Results for COc1ccc(-c2nc3cc(NC(=O)COc4ccc(I)cc4)ccc3o2)cc1 ?
MITF primary: 2; TEAD-YAP inh: -4; GPR151 ag: 1; FBW7 act: 0

How did COc1ccc(C(C)=O)cc1CN(C)C do in these assays?
MITF primary: 5; TEAD-YAP inh: -8; GPR151 ag: 6.6*; FBW7 act: 0; GPR151 conf act: 2; GPR119 ag: 3

How did CCOC(=O)c1cnc2ccc(OC)cc2c1Nc1ccccc1C(=O)O do in these assays?
MITF primary: -9; TEAD-YAP inh: -1; GPR151 ag: 5.6*; FBW7 act: 0; GPR151 conf act: 0; GPR119 ag: -4

Results for Cc1cc(/C=N/n2cnnc2)c(C)n1-c1ccc(Cl)cc1Cl ?
MITF primary: 2; TEAD-YAP inh: 6; GPR151 ag: 5.3*; FBW7 act: 0; GPR151 conf act: 0; GPR119 ag: -1

What do the screens show for `O=C1c2ccccc2-c2onc3c(N4CCCCC4)cc(Nc4ccccc4)c1c23`?
MITF primary: 40; TEAD-YAP inh: 7; GPR151 ag: -1; FBW7 act: 0

Results for Cc1ccc(C)c(S(=O)(=O)c2cnc(=S)[nH]c2N)c1 ?
MITF primary: 3; TEAD-YAP inh: 1; GPR151 ag: 0; FBW7 act: 0

How did COc1cccc(C2CC(=O)C(C=Nc3ccc(C)cc3)=C(O)C2)c1 (configuration not stated) do in these assays?
MITF primary: -9; TEAD-YAP inh: -3; GPR151 ag: 1; FBW7 act: 0

How did CCOC(=O)N1CCN(C(=O)CCCCCNc2nc(=S)[nH]c3ccccc23)CC1 do in these assays?
MITF primary: -7; TEAD-YAP inh: 9; GPR151 ag: 1; FBW7 act: 0

Results for CN(CCc1ccccn1)Cc1ccc2c(c1)CN(Cc1cccs1)CCO2 ?
MITF primary: 20; TEAD-YAP inh: 6; GPR151 ag: 0; FBW7 act: 0

How did COC(=O)c1c(NC(=O)/C=C\C(=O)O)sc(C)c1C do in these assays?
MITF primary: 21; TEAD-YAP inh: -1; GPR151 ag: 14*; FBW7 act: 0; GPR151 conf act: -1; GPR119 ag: 3
